Source: PubChem BioAssay (NCI)
About 79,000 compounds went through this panel and 15% of them were active in at least one assay; those are over-represented in the sample as a whole. Unmarked numbers belong to inactive results. Calls of active or inactive are those of the source. Rule as the data show it: active = growth inhibition above about 70%; inactive = the rest. Where a SMILES comes first, the peptide text is derived from it. [ ]: non-standard residue; d: D form. The star is where a group is joined. ξ: configuration not given here. ξF = NC(Cc1ccccc1)C(=O)O; Cbz = O=C(OCc1ccccc1)*

Experiments:
[1] = NCI Yeast Anticancer Drug Screen. Data for the rad50 strain (AID 155);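 also: 0% = growth of vehicle-only cultures of the same strain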; conditions: S. cerevisiae rad50 strain growth inhibition; at 50.0 µM; stronger effect = higher value
Summary of the method: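 Growth of the mutant yeast was measured after compound exposure and referenced to vehicle-treated cultures.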

[2] = NCI Yeast Anticancer Drug Screen. Data for the mec2-1 strain (AID 157); conditions: S. cerevisiae mec2-1 strain, at 50.0 µM, stronger effect = higher value
Summary of the method: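 Yeast mec2-1 mutant treated with compound. Readout: growth inhibition vs vehicle controls.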

[3] = NCI Yeast Anticancer Drug Screen. Data for the sgs1 mgt1 strain (AID 161);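 also: 0% = growth of cultures given vehicle only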; conditions: S. cerevisiae sgs1 mgt1 strain, at 50.0 µM, stronger effect = higher value
Summary of the method: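 Test agents were incubated with a DNA-repair-mutant yeast strain. Growth was then read and compared against vehicle-treated controls.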

[4] = NCI Yeast Anticancer Drug Screen. Data for the cln2 rad14 strain (AID 165);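 also: 0% = growth equal to vehicle treated cultures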; conditions: S. cerevisiae cln2 rad14 strain, at 50.0 µM, stronger effect = higher value
Summary of the method: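 cln2 rad14 yeast strain; compound exposure; growth inhibition read vs vehicle controls.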

[5] = NCI Yeast Anticancer Drug Screen. Data for the bub3 strain (AID 167); conditions: S. cerevisiae bub3 mutant strain, at 50.0 µM, stronger effect = higher value
Summary of the method: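 Whole-cell yeast assay. The mutant strain was incubated with compounds, and growth inhibition was determined by comparison with vehicle-treated cells.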

[6] = NCI Yeast Anticancer Drug Screen. Data for the mlh1 rad18 strain (AID 175); conditions: S. cerevisiae mlh1 rad18 strain growth inhibition; at 50.0 µM; stronger effect = higher value
Summary of the method: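 Yeast w/ defined DNA-repair lesions; compound exposure; growth vs vehicle controls → % inhibition.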

SMILES | growth inhibition [1] | growth inhibition [2] | growth inhibition [3] | growth inhibition [4] | growth inhibition [5] | growth inhibition [6]
CCN(CCOC(=O)Nc1ccc(Cl)cc1)C(=O)Nc1ccc(Cl)cc1 | -1.75% | -36.8% | 16.4% | 2.8% | -8.55% | -18.2%
CC1(c2ccccc2)N=C(C(N)=O)c2[nH]cnc2N1 (stereo not given) | -11.8% | -41.1% | -29.1% | 1.85% | 8.7% | -11.8%
COc1cc([N+](=O)[O-])ccc1NC(=O)Nc1nccs1 | 5.75% | 29.9% | 11.9% | -9.25% | 22.4% | -37.3%
COC(=O)c1nnn(-c2cccc(Cl)c2)c1N | 3.7% | -6.1% | -0.25% | 15.7% | -26.9% | 20.4%
O=C(Nc1ccc([N+](=O)[O-])cc1Cl)c1ccc(C(=O)Nc2ccc([N+](=O)[O-])cc2Cl)cc1 | -6.4% | -1.75% | -1.85% | 31.3% | 1.95% | 0.55%
COc1ccc(C(=O)C(C)CN2CCOCC2)cc1 (stereo not given) | 68.1% | 22.6% | 40.5% | 32.6% | 52.8% | 53.5%
COc1ccc(C2C(Cl)C(=O)N2NC(=O)Cc2ccccc2)cc1 (stereo not given) | -10.6% | -11.9% | -7.3% | 8.95% | -10.9% | 12.6%
O=C(OC1C#CCSCC#C/C=C\1)c1ccc2c(c1)C(=O)c1ccccc1C2=O (stereo not given) | -0.05% | -34% | -53.2% | -37% | -16.9% | -61.6%
COc1cc(/C=N/N2CC(=O)N(c3ccccc3)CC2=O)cc(OC)c1 | -469% | 18.1% | 23.7% | 7.1% | 10.8% | 13.1%
CCc1c(CO)cnc(C)c1OP(=O)(O)O | -33.5% | -39.5% | -18.1% | 3.65% | -39.6% | -22.6%
Cc1csc2[nH]c(=O)[nH]c(=O)c12 | 5.5% | 6.05% | -1.4% | -28.1% | -15.2% | 4.5%
CCN(CC)C(=O)c1cccc(N)c1 | 12.6% | -11.3% | 11.5% | 11% | 25.3% | 14%
CCOC(=O)CNC(=O)C(Cc1ccccc1)NC(=O)OCc1ccccc1 (stereo not given) (Cbz-[ξF]-Gly-OEt) | -16.2% | -19.1% | 4.55% | -4.75% | -3.6% | -9%
C(CCC[Si]12OCCN(CCO1)CCO2)CC[Si]12OCCN(CCO1)CCO2 | 6% | -1.8% | 20.1% | 11.9% | -1.45% | 1.1%
Cc1ccc(-c2nnc(-c3cccc4ccccc34)o2)cc1 | 1.85% | -31.9% | 0.75% | 4.1% | -44.1% | -8.05%
O=C1CCc2ccccc21 | -26.6% | -10.5% | -15% | 15.1% | 3.25% | 7.75%
Cc1cc(N=C2C=C(Nc3cc(C)on3)C(=O)c3ccccc32)no1 | -8.9% | -1.25% | -21.4% | 1.05% | -14.7% | 6.05%
CC1=C2CCCCC2(C)C=C(C(=O)O)C1=O (stereo not given) | 22.2% | 50.5% | 18.8% | 34.6% | 12.2% | 23.4%
CCOC(=O)C1CC1C#N (stereo not given) | 3.4% | -11.9% | 9% | 13.9% | 9.95% | 7.75%
CN1CC(O)C(C(=O)NC23CC4CC(CC(C4)C2)C3)C1 (stereo not given) | 30.8% | 4.15% | 11.8% | 14.1% | 10.4% | 30.2%

SMILES | growth inhibition [1] | growth inhibition [2] | growth inhibition [3] | growth inhibition [4] | growth inhibition [5] | growth inhibition [6]
CC(Sc1ccc([N+](=O)[O-])cn1)C(=O)O (stereo not given) | 2.55% | 12.9% | 13.5% | -37% | -25.9% | 30.9%
Cc1cccc(C)c1NC(=O)Nc1cccc(Cl)c1 | 6.3% | 15.6% | 7.7% | -0.5% | 11% | -0.8%
C/C=C/C=C/C=N\O | 16.6% | 3.1% | -6.65% | -2.8% | -1.45% | 6.8%
CC(Sc1nc2ccc(Cl)cc2[nH]1)C(=O)O (stereo not given) | -11.8% | -4% | -0.9% | -16.9% | 12.9% | -3.85%
CCOC(=O)c1c[nH]c2cc(Cl)cc(OC)c2c1=O | -11.3% | -5.6% | -1% | -32.9% | -7.35% | -17%
CN(C)C(=O)Sc1ccc(O)cc1 | 5.05% | -21.6% | -4.65% | -28.3% | 12.9% | -2.8%
O=C(O/N=C(\c1ccccc1)C(Br)c1ccccc1)c1ccccc1 (stereo not given) | -2.75% | 10.2% | 2.9% | -2.05% | 8.4% | -2.55%
NC(Cc1ccc(S(=O)(=O)O)cc1)C(=O)NC(Cc1ccc(S(=O)(=O)O)cc1)C(=O)NC(Cc1ccc(S(=O)(=O)O)cc1)C(=O)O (stereo not given) | -4.25% | -14.8% | 27.1% | -9.5% | 9.3% | -8.2%
O=C(O)c1cc2c(c3c1CCCC3)CCC1CCCC21 (stereo not given) | 13.2% | 26.4% | 33.4% | -6.25% | 20.8% | 27.9%
O=C(NCCNC(=O)c1cc(Cl)cc(Cl)c1O)c1cc(Cl)cc(Cl)c1O | -1.35% | 11.4% | 9.3% | -18.4% | -4.9% | 21.8%
O=[N+]([O-])c1ccc2oc3cccnc3c2c1 | 28.6% | -2.8% | -2.65% | -14.1% | 1.3% | 12.8%
O=S(=O)(O)c1ccc(OCCCCCCCCCCOc2ccc(S(=O)(=O)O)cc2)cc1 | -14.6% | 9.15% | -9.6% | 0.7% | -5.35% | -8.1%
COCC(C)(c1cn(C)c2ccccc12)c1cn(C)c2ccccc12 | -2.5% | -19.2% | -11.4% | -17.9% | 5.05% | -10.1%
CCOC(=O)CSc1nc(-c2ccc(Cl)cc2)c(C#N)c(=O)[nH]1 | 5.9% | -0.45% | 2% | 27.1% | 8.85% | -79%
CC1(C)C=C(C(Br)c2cccc(Cl)c2)C(=O)c2ccccc21 (stereo not given) | 98.3% (active) | 99.6% (active) | 99.8% (active) | 99% (active) | 98.8% (active) | 99.3% (active)
S=C(SSSC(=S)N(C1CCCCC1)C1CCCCC1)N(C1CCCCC1)C1CCCCC1 | 1.5% | 3.7% | 10.1% | 1.45% | -5.9% | 17.2%
CN(C)N=Nc1ccc(C(=O)N/N=C/c2ccc([N+](=O)[O-])cc2)cc1 | -0.95% | 40.5% | 4.75% | -5.75% | 23.9% | 17.9%
O=C(NNc1ccccc1)NNc1ccccc1 | 32.8% | 21.4% | 45.3% | 46.3% | 20.8% | 29.8%
Nc1ncnc2c1ccn2Cc1c(F)cccc1Cl | -0.8% | -7.3% | -10.9% | -1.2% | 6.05% | -13.6%
c1cnn(C23C4C5C6C4C2C6C53)c1 (stereo not given) | -24.4% | -26.6% | -18.7% | -20.5% | -32.5% | -38.6%
